Assay [1] in a line: NCI Yeast Anticancer Drug Screen. Data for the rad50 strain (AID 155).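 Also: 0% = growth of vehicle-only cultures of the same strain.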 Particulars: S. cerevisiae rad50 strain growth inhibition; at 50.0 µM; stronger effect = higher value. The gist of the method:
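Yeast carrying a defined DNA repair defect were exposed to test compounds, and growth was compared with vehicle-treated controls to give percent inhibition.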

Assay [2] is described as follows: NCI Yeast Anticancer Drug Screen. Data for the mec2-1 strain (AID 157). The settings on record: S. cerevisiae mec2-1 strain, at 50.0 µM, stronger effect = higher value. The gist of the method: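 Yeast mec2-1 mutant treated with compound. Readout: growth inhibition vs vehicle controls.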
Assay [3] is described as follows: NCI Yeast Anticancer Drug Screen. Data for the sgs1 mgt1 strain (AID 161).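 Also: 0% = growth of cultures given vehicle only.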 Particulars: S. cerevisiae sgs1 mgt1 strain, at 50.0 µM, stronger effect = higher value. The procedure, abridged: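 Genetically altered yeast, compound exposure, growth inhibition relative to vehicle.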
The nature of assay [4]: NCI Yeast Anticancer Drug Screen. Data for the cln2 rad14 strain (AID 165).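 Also: 0% = growth equal to vehicle treated cultures.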 The settings on record: S. cerevisiae cln2 rad14 strain, at 50.0 µM, stronger effect = higher value. The gist of the method:
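cln2 rad14 yeast strain; compound exposure; growth inhibition read vs vehicle controls.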

The nature of assay [5]: NCI Yeast Anticancer Drug Screen. Data for the bub3 strain (AID 167). Particulars: S. cerevisiae bub3 mutant strain, at 50.0 µM, stronger effect = higher value. The procedure, abridged: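 Compounds were applied to a genetically altered yeast strain carrying a cell-cycle control defect. Growth inhibition was scored against vehicle-treated controls.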
Assay [6] is described as follows: NCI Yeast Anticancer Drug Screen. Data for the mlh1 rad18 strain (AID 175). The settings on record: S. cerevisiae mlh1 rad18 strain growth inhibition; at 50.0 µM; stronger effect = higher value. The gist of the method: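 Yeast w/ defined DNA-repair lesions; compound exposure; growth vs vehicle controls → % inhibition.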

The values that follow come from PubChem BioAssay (NCI).

Structures are written as SMILES. This is part of a sample that, as a whole, favours compounds with a hit. Of some 79,000 tested, about 15% had one in any assay. Values without a mark were called inactive. Calls of active or inactive are those of the source. Rule as the data show it: active = growth inhibition above about 70%; inactive = the rest.

Regarding `COC(=O)CSc1n[nH]c(-c2ccccc2)n1`, the growth inhibition in assay [1] was 1.05%; in assay [2], -7.25%; in assay [3] it was 7.2%; in assay [4] it was -1%; in assay [5], 3.4%; in assay [6], -4.3%.

On to `Cc1ccccc1C(N)=O`, for which the growth inhibition in assay [1] is 23.7%; in assay [2], 3.6%; in assay [3] it was 11.2%; in assay [4], -12.6%; in assay [5], 12.8%; in assay [6], 26.5%.

Take `C=CC(O)CCCC` (stereo not given): the growth inhibition in assay [1] is 8.35%; in assay [2], -32.6%; in assay [3], 0.6%; in assay [4], 6.25%; in assay [5] it was -17.1%; in assay [6] it was 18.1%.

In the case of `Cc1cc(N=[N+]=[N-])c2ccc(Cl)cc2n1`, the growth inhibition in assay [1] was -8.15%; in assay [2], 1.05%; in assay [3], -5.55%; in assay [4], -47%; in assay [5], 8.55%; in assay [6], 33.1%.

On to `CCOC(=O)C1CC(C)CC1=O` (stereo not given), for which the growth inhibition in assay [1] is 5.7%; in assay [2] it was -2.6%; in assay [3] it was -4.6%; in assay [4], -4.4%; in assay [5] it was 1.35%; in assay [6] it was 0.2%.

With `O=C1CCCCc2ccccc21`, the growth inhibition is -39.1% in assay [1]; -57.4% in assay [2]; -7.95% in assay [3]; -7% in assay [4]; -25.1% in assay [5]; -8.25% in assay [6].

On to `CN(C)CCNC(=O)c1cccc2nc3c(C(=O)NCCN(C)C)cccc3nc12`, for which the growth inhibition is -11.7% in assay [1]; -20.4% in assay [2]; -46.6% in assay [3]; -33.7% in assay [4]; -34.1% in assay [5]; -40.5% in assay [6].

As to `O=c1c2ccccc2[nH]c2ccc(O)cc12`, the growth inhibition in assay [1] is 1.45%; in assay [2], -7.95%; in assay [3], 4.8%; in assay [4], -3.25%; in assay [5] it was 3.2%; in assay [6], 16.4%.

In the case of `CC(C)(C(N)=O)c1ccccc1`, the growth inhibition in assay [1] was -28.1%; in assay [2], -3.85%; in assay [3] it was 16.6%; in assay [4], -28.4%; in assay [5], -1.55%; in assay [6], -5.05%.

Take `COC(=O)/C(C#N)=C/c1cccnc1`: the growth inhibition in assay [1] is -10.1%; in assay [2] it was -7.65%; in assay [3], 6%; in assay [4], -61.1%; in assay [5], -5.45%; in assay [6], -15.7%.

On to `Cc1cc(Cl)c(=O)n(-c2ccc(Cl)cc2)n1`, for which the growth inhibition was 27.3% in assay [1]; -4.6% in assay [2]; 9.45% in assay [3]; 4.7% in assay [4]; 15.3% in assay [5]; 44.9% in assay [6].

Consider `Cn1c(=O)cnc2c3ccccc3ccc21`, for which the growth inhibition was 22.8% in assay [1]; 5.15% in assay [2]; 23.6% in assay [3]; 15.8% in assay [4]; 18.4% in assay [5]; 19.6% in assay [6].

In the case of `CCN(CC)C(=O)CCC1CCCCC1`, the growth inhibition in assay [1] is -35%; in assay [2], -18.9%; in assay [3], -11.9%; in assay [4], -39.3%; in assay [5] it was -14.1%; in assay [6], -23.5%.

Turning to `N=c1nc2ccc3ccccc3c2nn1-c1ccc([N+](=O)[O-])cc1`, the growth inhibition in assay [1] is 88% (active); in assay [2] it was 16.4%; in assay [3] it was 13.8%; in assay [4], -5.4%; in assay [5], 18.6%; in assay [6], 27.2%.

As to `CC(C)c1ccc(/C(O)=C/C(=O)C(=O)/C=C(/O)c2ccc(C(C)C)cc2)cc1`, the growth inhibition is 31.4% in assay [1]; 2.25% in assay [2]; 1.25% in assay [3]; 9.6% in assay [4]; 2.5% in assay [5]; 10.7% in assay [6].

For `COc1c(C)c(C)c(Br)c(C)c1C`, the growth inhibition in assay [1] is 6.35%; in assay [2] it was 7.65%; in assay [3] it was 6.7%; in assay [4] it was 15.6%; in assay [5], 0.55%; in assay [6], 12.2%.

In the case of `N#COc1ccc(-c2ccccc2)cc1`, the growth inhibition in assay [1] was -38.5%; in assay [2], -8.35%; in assay [3], -12.2%; in assay [4], -15.2%; in assay [5], -9.25%; in assay [6], 0.8%.

Turning to `N/C=N/O`, the growth inhibition was 19.9% in assay [1]; 4.35% in assay [2]; 16.6% in assay [3]; 18.2% in assay [4]; 18.8% in assay [5]; 22.7% in assay [6].

On to `CC/C=C\C/C=C\C/C=C\CCCCCCCC(=O)OC(COC(=O)CCCCCCCCCCCCCCCCC)COC1OC(CO)C(O)C(O)C1O` (stereo not given), for which the growth inhibition in assay [1] is 38.4%; in assay [2] it was 8.55%; in assay [3], 31.8%; in assay [4] it was -3.4%; in assay [5] it was 32.2%; in assay [6], 33.4%.

On to `S=C(Nc1ccc2c(c1)Cc1ccccc1-2)Nc1ccc2c(c1)Cc1ccccc1-2`, for which the growth inhibition is 25.8% in assay [1]; 18.9% in assay [2]; -39.7% in assay [3]; -12.7% in assay [4]; 27% in assay [5]; 31% in assay [6].
